Test results published in PubChem BioAssay AID687016 (The Scripps Research Institute Molecular Screening Center, 2013).
In all, about 370,000 compounds went through this assay and about 2,800 (0.76%) were called active. For the sample, actives were picked, then their nearest neighbours and some compounds at random. Unmarked numbers belong to inactive results. No stated cut-off is given here; in the data, active means inhibition above about 21%; inactive means the rest.

biological target: E3 ubiquitin-protein ligase UHRF1 (Homo sapiens) (UniProt Q96T88); experiment: UHRF1 methylated DNA binding inhibitors, primary screen, counter-screen for MBD2 inhibitor project, biochemical, TR-FRET, human UHRF1, single concentration (AID 687016); conditions: UHRF1 binding to methylated oligo, at 4.4 µM, hits give high values;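 further: UHRF1 SRA domain binding a hemimethylated CpG hairpin DNA probe; 0% = median of test compound wells and 100% = reference inhibitor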
Sequence (Q96T88 whole entry, looked up, the tested form may be a part): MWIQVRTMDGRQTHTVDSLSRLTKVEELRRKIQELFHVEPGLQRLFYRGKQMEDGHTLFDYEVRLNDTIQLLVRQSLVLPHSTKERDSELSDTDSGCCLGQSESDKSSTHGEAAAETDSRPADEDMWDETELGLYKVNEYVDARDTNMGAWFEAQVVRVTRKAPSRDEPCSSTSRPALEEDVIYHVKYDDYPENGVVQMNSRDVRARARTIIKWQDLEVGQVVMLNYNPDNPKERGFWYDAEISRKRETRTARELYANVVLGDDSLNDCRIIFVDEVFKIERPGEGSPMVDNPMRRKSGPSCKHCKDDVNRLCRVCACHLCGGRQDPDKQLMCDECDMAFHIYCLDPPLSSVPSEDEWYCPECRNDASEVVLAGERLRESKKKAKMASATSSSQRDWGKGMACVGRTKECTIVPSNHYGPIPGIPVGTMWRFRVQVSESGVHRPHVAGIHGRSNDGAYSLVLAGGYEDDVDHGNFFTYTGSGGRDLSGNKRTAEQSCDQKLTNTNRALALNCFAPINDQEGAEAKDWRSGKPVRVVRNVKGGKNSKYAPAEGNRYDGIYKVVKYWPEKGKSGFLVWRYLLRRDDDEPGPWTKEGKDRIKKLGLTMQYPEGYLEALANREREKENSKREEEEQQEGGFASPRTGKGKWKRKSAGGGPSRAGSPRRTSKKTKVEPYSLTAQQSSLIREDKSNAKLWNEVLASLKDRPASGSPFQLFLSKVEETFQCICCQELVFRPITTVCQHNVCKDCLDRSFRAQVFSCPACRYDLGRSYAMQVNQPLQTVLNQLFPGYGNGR

SMILES | inhibition
COc1ccc(CC(=O)Nc2ccc(-c3nnc(-c4ccc(C)cc4)o3)cc2)cc1 | 22.5% (active)
Cc1ccc(-n2c(COc3ccccc3)nnc2SCC(=O)Nc2ccc3c(c2)OCCO3)cc1 | 1.6%
COC(=O)C1CN(CCc2ccccc2)CCS(=O)(=O)N1Cc1ccc(F)cc1 (centres undefined) | 2.78%
CN(C)C(=O)c1cccc(-c2cnc3c(NC=O)cc(-c4ccc(C(=O)N5CCOCC5)cc4)cn23)c1 | -6.57%
O=C(Nc1cccc(F)c1)c1cc(-c2ccco2)nc2ccccc12 | 23% (active)
COc1ccc(-n2c(SCC(=O)NC3CCCC3)nnc2-c2ccncc2)cc1 | 0.14%
COP(=O)(O)CNC(=O)OCc1ccccc1 | -1.09%
CCC(O)C1CCN(Cc2cn(-c3ccc(OC)cc3)nc2-c2cccc(F)c2)CC1 (centres undefined) | 0.5%
N#Cc1ccc(OC[C@@H](O)CN2CCC(C(O)(c3ccccc3)c3ccccc3)CC2)c(F)c1 | -0.23%
CC(C)(C)C1C/C(=C/c2ccco2)C(=O)/C(=C/c2ccco2)C1 (centres undefined) | 99.5% (active)
CCCC[C@H]1C2CC(OC(=O)NCc3ccccc3)C(C2)[C@H]2CCCCN21 (some centres undefined) | 2.4%
O=C(Nc1ccccc1)N1CCN(Cc2nc3ccccc3c(=O)[nH]2)CC1 | 0.95%
CCOc1ccc(N(CC(=O)NCCOc2ccccc2OC)S(=O)(=O)c2ccccc2)cc1 | 28% (active)
O=C(CCl)NC1CCCCN(Cc2cccc(C(F)(F)F)c2)C1=O (centres undefined) | 0.33%
O=C(Nc1ccc(F)cc1)c1cccnc1N1CCOCC1 | -3.63%
C=CCN1C(=O)[C@H](CC(=O)NCCCN2CCCC2=O)[C@@]2(C(=O)OCC)CCCC=C12 | 1.86%
C[C@H]1[C@H](NC(=O)c2cccc(N(C)C)c2)CC[C@@]23CCCN2C(=O)CCC[C@@H]13 | 0.44%
O=C1CC(c2ccc3c(c2)OCO3)N=C2N(CC3CC3)C/C(=C/c3ccccc3)N12 (centres undefined) | -0.7%
CC1CN(CCOc2ccccc2[N+](=O)[O-])CC(C)O1 (centres undefined) | 0.96%
COc1ccc(Cn2cc(CN3[C@@H](CC(C)C)COc4cc(Br)ccc4S3(=O)=O)nn2)cc1 | -1.35%
c1csc(-c2nnc(SCc3nc4ccccc4[nH]3)o2)c1 | -2.92%
CCn1c2ccccc2c2cc(NC(=O)CSc3nnc(-c4ccccc4)n3-c3ccc(C)cc3)ccc21 | -2.76%

SMILES | inhibition
Cc1ccc(S(=O)(=O)NCCC(=O)NNC(=O)C2COc3ccccc3O2)cc1 (centres undefined) | -3.3%
COc1ccc(-n2c(COc3ccccc3)nnc2SCC(=O)Nc2ccc3c(c2)OCO3)cc1 | 0.77%
COc1ccc(C#CCNCc2ccc(OC)cc2OC)cc1 | -1.17%
C=CS(=O)(=O)N(Cc1nnn(Cc2ccccc2)c1Br)[C@H](C(=O)OC)C(C)C | 3.67%
O=S1(=O)c2c(cccc2N2CC[C@H](O)C2)O[C@@H]2CCN1C2 | 1.23%
CC(c1ccc(N)cc1)c1cn(C)c2ccccc12 (centres undefined) | 2.19%
Cc1cc(C)cc(NC(=O)Cn2cnc3c(nnn3Cc3ccc(F)cc3)c2=O)c1 | 0.23%
COC(=O)[C@]12C[C@H](CC(=O)NCCC(C)C)C(=O)N(CCc3ccc(OC)c(OC)c3)C1=C[C@H](C(C)(C)C)O[C@@H]2C | 34.2% (active)
CC(CCN1CCC(C(O)(c2ccccc2)c2ccccc2)CC1)Oc1ccc(Cl)cc1 (centres undefined) | 1.4%
COc1ccc(-n2c(C)cc(C(=O)CSc3nnc(-c4cccs4)o3)c2C)cc1 | 23.6% (active)
CC(C)C(C#CC1CC1)N(Cc1ccc2c(c1)OCO2)C(N)=NC(=O)/C=C/c1cccc(C(F)(F)F)c1 (centres undefined) | -0.23%
O=C1NC(=O)C(c2ccc(Cl)cc2)N1 (centres undefined) | 2.25%
C[C@@H]1CN([C@@H](C)CO)S(=O)(=O)c2ccc(C#Cc3cccc(F)c3)cc2O[C@H]1CN(C)S(=O)(=O)c1cn(C)cn1 | 21.5% (active)
CCOc1ccc(NC(=O)c2ccc(CSc3nnnn3C)cc2)cc1 | -0.48%
CC(NCc1ccco1)C(=O)N1CCCCC1 (centres undefined) | 0.03%
CCOC(=O)[C@@]12CCC3=C1N(CCC3)C(=O)[C@H](CC(=O)N1CCN(C(=O)c3ccco3)CC1)C2 | -1.01%
Cc1ccsc1-c1cc(C(=O)O)c2c(ccc3ccccc32)n1 | -2.73%
COc1ccc(CCNC(=O)CCn2c(=O)c3ccccc3n(CC(=O)NCC3CCCO3)c2=O)cc1OC (centres undefined) | 2.05%
CC1CN(CCCOc2ccccc2-c2ccccc2)CC(C)O1 (centres undefined) | 1.48%
CCC(C(=O)OC)n1cnc2scc(-c3ccc(C)cc3)c2c1=O (centres undefined) | 0.64%
COc1ccc(Cn2c(=O)cc(C)[nH]c2=S)cc1 | 48.1% (active)
O=C1OC(NC(=O)c2ccccc2)C(N2CCOCC2)=C1Cl (centres undefined) | 0.02%
